# Laboratory results as given in PubChem BioAssay (NCATS).
# Results filed as inconclusive are left out. Values without a mark were called inactive. The source made the active and inactive calls. The call rests on the fitted dose curve; in most records, active means well fitted activation curve with a large enough effect; inconclusive means small, poorly fitted or top-dose-only effect, or effect the other way; inactive means flat fitted curve, though single readings scatter.
# Experiment: Cellular Toxicity (caspase-3) NIH 3T3 (AID 666);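 further: caspase signal read after 16 h compound exposure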
# Details: NIH 3T3 caspase-3 activation, apoptosis/toxicity, 0% DMSO, 100% is 100 µM tamoxifen; series mostly up to 92.2 µM; caspase-3 activation: at the top concentration
# Source text: NIH Chemical Genomics Center [NCGC]
# NIH Molecular Libraries Screening Centers Network [MLSCN]
# National Institutes of Environmental Health Sciences [NIEHS]
# National Toxicology Program [NTP]
# We have developed a 1536-well cell-based assay for quantitative high throughput screening (qHTS) against a number of cell lines to determine in vitro caspase 3/7 of small molecules. This particular assay uses the NIH 3T3 cell line which is derived from mouse fibroblasts.
# NCGC Assay Protocol Summary:
# The Caspase-Glo 3/7 assay (Promega) is a homogeneous method to measure caspase-3 and caspase-7 activities in cultured cells. The quantitation of caspase 3/7 activity is based on the cleavage of a peptide-aminoluciferin substrate. After caspase cleaves the substrate the free aminoluciferin is liberated and serves as the substrate of luciferase, which generates the light. The luminescent signal is proportional to amount of caspase 3/7 activity present.
# Using the Caspase-Glo 3/7 assay, the amount of caspase 3/7 activity was measured in the NIH 3T3 cell line with complete culture medium following compound treatment for 16 hours. The assay was performed in opaque white 1536-well plates. In the screen, tamoxifen and doxorubicin were used as positive controls. Library compounds were measured for their ability to cause the activation of caspase 3/7 in the cell line, as reflected by an increase in luminescence signal, in a concentration-dependent manner. Data were normalized to the controls for basal activity (DMSO only) and 100% stimulation (100 uM tamoxifen). AC50 values were determined from concentration-response data modeled with the standard Hill equation.
# qHTS protocol for caspase 3/7 assay in NIH 3T3 cells
# [Step] [Parameter] [Value] [Description]
# 1. Reagent; 5 uL; 1000 NIH 3T3 cells/well
# 2. Time; 5 hr; 37 °C incubation
# 4. Controls; 23 nL; Tamoxifen 0.23 uM to 100 uM & Doxorubicin 7.0 pM to 100 uM
# 5. Time; 16 hr; 37 °C incubation
# 6. Reagent; 5 uL; Caspase-Glo 3/7 reagent
# 7. Time; 20 min; Room Temperature
# 8. Detection; Luminescence; Viewlux plate reader
# Keywords: caspase 3/7, apoptosis, NIH 3T3 cell line, luminescence, NTPHTS, NTPHTS_NCGC, NIEHS, EPA, DSSTox, MLSMR, MLSCN, NIH Roadmap, qHTS, NCGC
SMILES,caspase-3 activation [%],outcome
OCCCBr,2.08,–
Nc1ccc(Cl)cc1N,-20.7,–
CN(C)[C@@H]1C(=O)C(C(N)=O)=C(O)[C@@]2(O)C(=O)C3=C(O)c4c(O)cccc4[C@@](C)(O)[C@H]3[C@H](O)[C@@H]12,1.91,–
CCCCOC(=O)c1ccccc1C(=O)OCc1ccccc1,-3.69,–
C1CCC(NC2CCCCC2)CC1,–,inactive
COC(C)(C)CCCC(C)C/C=C/C(C)=C/C(=O)OC(C)C (stereo unspecified),-4.08,–
Nc1ccc(Sc2ccc(N)cc2)cc1,0.478,–
CC(=O)[O][Hg][c]1ccccc1,-25.2,–
O=C(O)COc1ccccc1,0.0627,–
CCOP(=O)(NC(C)C)Oc1ccc(SC)c(C)c1 (stereo unspecified),1.42,–
c1cc2ccc3cccc4ccc(c1)c2c34,-2.13,–
CN(C)NC(=O)CCC(=O)O,-7.35,–
O=C(O)C(Cl)Cl,0.301,–
O=[N+]([O-])c1c2ccccc2cc2ccccc12,-0.32,–
Cc1cc(O)ccc1Cl,0.902,–
CCCCCCCCc1ccc(O)cc1,-5.17,–
O=[N+]([O-])c1cc([N+](=O)[O-])c2ccccc2c1,2.91,–
Nc1ccc(Cl)cc1,0.152,–
O=S(=O)(c1ccc(Cl)cc1)c1ccc(Cl)cc1,–,inactive
CCCCC(CC)COC(=O)c1ccccc1C(=O)OCC(CC)CCCC (stereo unspecified),-3.48,–
C=CC(=O)NCNC(=O)C=C,-3.05,–
Nc1ccc([N+](=O)[O-])cc1,1.94,–
O=[N+]([O-])c1c(Cl)c(Cl)cc(Cl)c1Cl,9.34,–
CCOCCOC(C)=O,-5.99,–
CC(C)(O)C(=O)Nc1ccc([N+](=O)[O-])c(C(F)(F)F)c1,-3.88,–
COc1ccc(C(c2ccc(OC)cc2)C(Cl)(Cl)Cl)cc1,–,inactive
